# Assay outcomes: PubChem BioAssay, National Center for Advancing Translational Sciences (NCATS)
# IL-1B inflam inh = inflammasome signaling inhibition, IL-1 beta readout. THP-1 LPS/ATP IL-1B secretion, AlphaLISA, 16 h; stronger effect = lower value. activity change, % at 57.5 µM. hit rate 4.7% among 360,000; in the data active means activity change below about -50%; inconclusive means mostly about -30% to -49%
#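 Secreted IL-1B measured by AlphaLISA bead assay after 16 h compound exposure of THP-1 cells; compounds (final up to 57.5 uM) added 1 h before LPS (250 ng/mL) and ATP (1.25 mM) stimulation; lower signal means less secretion.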
# RORgamma inh = inhibitors of mouse ROR gamma transcriptional activity. Potency, µM (doses to about 53.6 µM), most hits filed as inhibitors. AID 2551. hit rate 5.4% among 310,000. Drosophila S2 Gal4-RORgamma UAS-luciferase reporter, 20 h. P51450; further: nearly all actives have a fitted effect of over 60% in size
# Target sequence (P51450 whole entry, looked up, the tested form may be a part): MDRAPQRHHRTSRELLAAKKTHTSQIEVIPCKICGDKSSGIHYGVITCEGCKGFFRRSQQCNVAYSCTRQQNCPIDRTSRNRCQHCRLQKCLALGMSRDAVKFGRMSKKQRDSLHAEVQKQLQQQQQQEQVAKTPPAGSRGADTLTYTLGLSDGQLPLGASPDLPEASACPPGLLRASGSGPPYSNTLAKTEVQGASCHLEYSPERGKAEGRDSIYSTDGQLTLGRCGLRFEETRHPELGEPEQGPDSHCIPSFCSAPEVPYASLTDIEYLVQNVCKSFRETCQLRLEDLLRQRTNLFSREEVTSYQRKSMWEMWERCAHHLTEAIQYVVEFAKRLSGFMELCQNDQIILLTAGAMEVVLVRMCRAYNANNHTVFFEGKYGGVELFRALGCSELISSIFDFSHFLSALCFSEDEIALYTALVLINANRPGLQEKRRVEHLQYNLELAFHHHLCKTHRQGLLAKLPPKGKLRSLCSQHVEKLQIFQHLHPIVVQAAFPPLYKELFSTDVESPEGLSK
#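 Drosophila S2 cells stably expressing Gal4-DBD/mouse RORγ fusion under metallothionein promoter plus UAS-luciferase; compound 1 h, then 700 uM CuSO4 induction for 20 h at ambient temperature; inhibition read as reduced luminescence.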
# LDHA inh = blocks human lactate dehydrogenase A; hit rate 0.15% among 480,000; activity change, % (values are at about 110 or 230 µM); P00338; purified LDHA, NADH/diaphorase-resazurin fluorescence; stronger effect = lower value; in the data active means activity change below about -30%; inconclusive means mostly about -25% to -30%
#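 Enzyme activity of human lactate dehydrogenase 5 (2 nM; 0.06 mM NADH, 0.2 mM pyruvate, 5 min, RT) is measured via a resazurin/diaphorase fluorescence readout of residual NADH.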
# VP16 counter = inhibits Gal4-VP16 luciferase reporter, ROR gamma counter-screen; Drosophila S2 Gal4-VP16 UAS-luciferase, luminescence, 20 h; Potency, µM (highest dose often 53.6 µM), usual class: inhibitors; hit rate 3.5% among 310,000;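 further: Gal4-VP16 expression switched on by copper sulfate through the metallothionein promoter; nearly all actives have a fitted effect of over 50% in size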
# DT40 TDP1 CPT = DT40-hTDP1 cell growth loss with CPT | hit rate 12% among 420,000 | chicken DT40 Tdp1-/-;hTDP1 cells + 20 nM CPT, ATP luminescence, 48 h | Potency, µM (highest dose often 46.2 µM), usual class: inhibitors | AID 686979; further: nearly all actives have a fitted effect of over 55% in size
#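 Chicken DT40 Tdp1-/- cells stably complemented with human TDP1 were seeded at 400 cells/well in medium containing 20 nM camptothecin, exposed to pin-transferred compounds, and grown at 37 °C for at least 48 hr. Viability was read as ATP luminescence.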
# DT40 TDP1 no CPT = qHTS for Inhibitors of human tyrosyl-DNA phosphodiesterase 1 (TDP1): qHTS in cells in absence of CPT. DT40 Tdp1-/- hTDP1 cells, no CPT, ATP luminescence, 48 h. hit rate 15% among 420,000. Potency, µM (highest dose often 46.2 µM), most hits filed as inhibitors; further: nearly all actives have a fitted effect of over 55% in size
#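 Camptothecin absent (DMSO only). Human TDP1-complemented DT40 knockout cells, 400 cells/well, 37 °C for minimum 48 hr; ATP measured via CellTiter-Glo, 30 min dark incubation, luminescence.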
# Hits are given with their value; n = inactive; u = inconclusive; x = not tested or not shown; [ ] = remark or other dose. Hits are enriched below; roughly 18% of the tested compounds scored in any of these assays. Unless noted, the call rests on the fitted dose curve; in most records, active means well fitted curve in the direction sought with a large enough effect; inconclusive means small, poorly fitted or top-dose-only effect, or another doubt; inactive means no such curve, though single readings can be large; an effect the other way counts as inactive or inconclusive.
SMILES,IL-1B inflam inh,RORgamma inh,LDHA inh,VP16 counter,DT40 TDP1 CPT,DT40 TDP1 no CPT
Nn1c(SCc2ccc(Br)cc2)nnc1-c1cccnc1,n,n,n,n,n,n
Cc1ccc(NC(=O)CCc2ccc(C#N)cc2)nc1,x,x,n,x,x,x
CC[C@@H](C)[C@@H]1CN([C@@H](CN2CCC[C@H]2CN2C(N)=NC[C@H]2CC(C)C)C(C)C)C(=N)N1CCc1ccc(Cl)c(Cl)c1,-60,x,n,x,u,u
COc1cccc(/C=C(\C#N)c2nc3ccc(C)cc3[nH]2)c1,x,x,n,x,18µM,18µM
Cc1ccc(NC(=S)NC(NC(=O)C(C)C)C(Cl)(Cl)Cl)cc1 (stereo not drawn),x,x,n,x,x,x
O=C(CSc1nnc2scc(-c3ccccc3)n12)Nc1nsc(-c2ccccc2)n1,u,n,n,u,15µM,23µM
Cc1c(Nc2scc(-c3ccccc3)[n+]2-c2ccccc2)c(=O)n(-c2ccccc2)n1C,n,n,n,n,u,20.6µM
CCOC(=O)c1cccc(NC(=O)c2ccc3c(c2)nnn3CC)c1,x,x,n,x,u,u
CCc1ccc(NC(=O)C(=O)NCC(c2cccnc2)N2CCOCC2)cc1 (stereo not drawn),x,x,n,x,u,u
COc1ccc(NC(=O)n2ncc3c(C)cccc32)cc1,n,u,n,2.5µM,n,n
O=C1N=C2N(CCN3CCCCC3)c3ccccc3N2/C1=C\c1ccc([N+](=O)[O-])s1,n,x,n,x,9.2µM,u
CCOc1ccc(/C=C2\SC(=O)N(CCNC(=O)CN3C(=O)NC4(CCCC4)C3=O)C2=O)cc1OC,n,n,n,n,n,n
Cc1oc2ncn(CC(C)C)c(=O)c2c1C(=O)NC(C)c1ccccc1 (stereo not drawn),x,x,n,x,21µM,21µM
CSCC[C@@H]1NC(=O)[C@@H](NC(=O)[C@H](CCCNC(=N)N)NC(=O)[C@H](CC(C)C)NC(=O)[C@H](CCSC)NC(=O)[C@H](CC(=O)O)NC(=O)[C@H](Cc2ccccc2)NC(=O)[C@@H](N)CC(=O)O)CSSC[C@@H](C(=O)N[C@@H](Cc2c[nH]c3ccccc23)C(=O)N[C@@H](CCC(N)=O)C(=O)N[C@H](C(=O)O)C(C)C)NC(=O)[C@@H]2CCCN2C(=O)[C@H](CCCNC(=N)N)NC(=O)[C@H](Cc2ccc(O)cc2)NC(=O)[C@H](C(C)C)NC(=O)[C@H](CCCNC(=N)N)NC(=O)CNC(=O)[C@H](CC(C)C)NC1=O,x,n,x,n,x,x
NCCCC[C@H]1CN=C(N)N1CC1CCCCC1,n,x,n,x,n,n
Cn1c(C(=O)N2CCN(C(=O)c3ccc(F)cc3)CC2)cc2ccccc21,x,x,n,x,x,x
CC1=NN(C(=O)COc2ccc(C)c(C)c2)C(O)(c2ccc(Cl)cc2)C1 (stereo not drawn),n,7.1µM,n,16µM,13µM,15µM
CCn1c(CN2CCOCC2)nc2cc(NC(=O)c3cccc([N+](=O)[O-])c3)ccc21,x,x,n,x,u,n
Cc1ccc(NC(=S)NC(=O)Cc2ccccc2)c(O)c1,n,20µM,n,u,u,n
CCOc1cc(NC(=O)C2CCCCC2)c(OCC)cc1NC(=O)c1ccco1,n,n,n,n,7.31µM,u
CCOc1ccc(C2Nc3ccc4ccccc4c3-c3c2c(=O)oc2ccccc32)cc1 (stereo not drawn),-55,n,n,n,u,u
CC(/C=N/NC(=O)c1cc(C(C)(C)C)[nH]n1)=C\c1ccccc1,n,n,n,n,u,23µM
O=C(Nc1ccc(Br)cc1F)c1ccc2nc(CCc3ccccc3)oc2c1,x,x,n,x,7.3µM,12µM
CC(C)CNC(=O)c1nc(CC(=O)Nc2cccc3ncccc23)no1,x,x,n,x,x,x
Cn1c2c(c(=O)n(C)c1=O)C(c1ccc(F)cc1)C(C#N)=C(N)O2 (stereo not drawn),-69.4,n,n,n,n,n
SMILES,IL-1B inflam inh,RORgamma inh,LDHA inh,VP16 counter,DT40 TDP1 CPT,DT40 TDP1 no CPT
Cc1ccc2c(=O)cc(C(=O)N3CCC(Cc4ccccc4)CC3)oc2c1C,x,x,n,x,x,x
CCOC(=O)N1CCC(N(C(=O)Nc2ccc(CC)cc2)C(C)CC)CC1 (stereo not drawn),n,u,n,n,u,23.1µM
CCSC1=N/C(=C\c2cc(C)ccc2C)C(=O)S1,x,x,n,x,x,x
Cc1ccnc(NC(=O)c2c(C)oc3ncn(CC(C)C)c(=O)c23)c1,x,x,n,x,u,u
CCCCC(=O)Nc1cccc(-c2nc3ncccc3o2)c1,n,n[10 µM],n,n,n,n
CSc1ccccc1NC(=O)/C=C\C(=O)O,x,x,n,x,x,x
Cc1cc(Cl)ccc1OCC(=O)N(Cc1ccco1)Cc1ccco1,x,x,n,x,u,23µM
Cc1ccccc1Cn1c(=O)n(Cc2ccco2)c(=O)c2ccccc21,n,n,n,n,15µM,u
COc1ccc(-c2cc(C3CCN(CC(O)C(F)(F)F)CC3)[nH]n2)cc1 (stereo not drawn),n,n,n,n,u,u
COc1ccc2cc(C(=O)Nc3ccccn3)c(C)nc2c1,x,x,n,x,x,x
COc1ccc(S(=O)(=O)Cc2ccc(C(=O)NCc3ccccc3OC)o2)cc1,n,n,n,n,21µM,n
Cc1ccc(C)c(OCC(O)Cn2cnc3ncccc3c2=O)c1 (stereo not drawn),x,x,n,x,x,x
Cc1ccc(NC(=O)c2cc(-c3ccncc3)nc3ccccc23)cc1,x,x,n,x,x,x
COc1ccc2oc(C(=O)Nc3ccc(N4CCOCC4)cc3)c(C)c2c1,-56.9,x,n,x,u,u
C=CCC[C@@H](Cc1ccc(F)cc1)C(=O)OC[C@@H](Cc1c[nH]c2ccccc12)NC(=O)[C@H](CC=C)CC(=O)N(CCO)Cc1ccccc1,u,x,n,x,20.6µM,u
CC(=O)Cc1nsc(NC(=O)c2ccc(Br)o2)n1,n,n,n,n,u,1.6µM
Cc1cccc(C)c1OCCNC(=O)C(=O)NCc1ccco1,n,n,n,n,1.8µM,2.3µM
COc1ccccc1OCC(=O)Nc1cc(-c2ccccc2)no1,x,x,n,x,x,x
Cc1ccc(CNC(=O)C2CCN(S(=O)(=O)c3c(C)noc3/C=C/c3cccs3)CC2)cc1,x,x,n,x,21µM,u
COc1cccc2c1-c1c(O)cccc1C2=O,n,n[1.91 µM],n,n,n,n
CCc1cc(-c2n[nH]c(=S)n2Cc2ccccc2)cs1,n,3.2µM,n,6.3µM,n,u
CCOC(=O)C1CCN(C(=O)c2ccc3c(=O)n4nc(Nc5ccccc5)sc4nc3c2)CC1,n,x,n,x,21µM,15µM
CCOC(=O)c1csc(NC(=O)c2cccs2)n1,n,n,n,n,n,n
CC(=O)N1CCCN(Cc2cn(-c3cc(C)ccc3C)nc2-c2ccccc2)CC1,n,n,n,n,18.4µM,u
CCN(C[C@H]1N[C@@](Cc2ccccc2)(C(=O)OC)[C@H]2C(=O)N(Cc3ccccc3)C(=O)[C@@H]12)C(=O)COc1ccccc1,n,x,n,x,21µM,18µM
COc1cc(C(=S)N2CCOCC2)ccc1OC(=O)/C=C/c1ccco1,n,u,n,17.8µM,n,n
CCCCn1c(-c2cccnc2)nc2cc3[nH]c(=O)c(C(C)C)nc3cc21,n,n,n,n,18.4µM,14.6µM
O=C(/C=C/c1cccnc1)c1ccc2cccc3c2c1CC3,x,x,n,x,x,x
c1ccc2c(c1)OCC(c1csc3ncnc(N4CCCC4)c13)O2 (stereo not drawn),n,n,n,n,14.6µM,10.3µM
Cc1c(C(=O)NCc2ccccc2)oc2ccc(S(=O)(=O)N3CCC4(CC3)OCCO4)cc12,n,n,n,n[0.365 µM],u,20.6µM
